The list is not random: actives were taken first. Their share in the collection is about 11%.
IMPase Li inh: IMPase inhibition in cells with lithium potentiation; CHO-M1 cells, IP1 TR-FRET (IP-One), carbachol + lithium; Potency, µM (doses to about 59.4 µM), for inactives: top-dose activity, negative = IMPase inhibition, most hits filed as inhibitors; 210,000 compounds, 0.35% hits; AID 1457; active = well fitted curve in the direction sought with a large enough effect; inconclusive = small, poorly fitted or top-dose-only effect, or another doubt; inactive = no such curve, though single readings can be large; an effect the other way counts as inactive or inconclusive;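 also: IP1 builds up when IMPase is blocked and the TR-FRET signal falls; potency is read from the fitted curve at half-maximal effect; plate controls were basal vehicle for no effect and high inhibitor control for full effect; nearly all actives have a fitted effect of over 50% in size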
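CHO-M1, 2000 cells/well, 16–30 h culture; cpd + low Li+, 30 min 37C; lysis with d2-IP1/Eu-anti-IP1 Ab, 10 min RT; TR-FRET 665/620 ratio and 620 channel; AC50 via Hill.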
IMPase inh: cell-permeable inhibitors of inositol monophosphatase (IMPase); 120,000 tested, under 10 active; CHO-M1 cells, IP1 accumulation, HTRF TR-FRET ratio; inhibition (IP1 accumulation), % at 46.1 µM; P97697; active = well fitted curve in the direction sought with a large enough effect in the signal ratio, not every such curve was filed as active; inconclusive = small, poorly fitted or top-dose-only effect, or a change in a side signal; inactive = no such curve, though single readings can be large or run the other way; the % refers to the signal ratio;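 also: cells stimulated with carbachol in lithium chloride buffer; plate controls were DMSO basal wells for no effect and reference inhibitor wells for full effect; higher means more IMPase inhibition seen as more IP1 and lower FRET ratio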
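Seeded CHO-M1 cells were dosed with compound at up to 46 uM, stimulated with carbachol for 30 min, then lysed in IP-One detection reagents. Higher IP1 lowers the TR-FRET signal.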
HPGD block: blocks human HPGD enzyme activity. 150,000 compounds, 4.3% hits. P15428. AID 894. Potency, µM, for the others: top-dose activity change, negative = inhibition, most hits filed as inhibitors. purified HPGD, NADH fluorescence kinetic, PGE2 substrate; also: potency is read from the fitted curve at half-maximal effect
Target sequence (P15428 whole entry, looked up): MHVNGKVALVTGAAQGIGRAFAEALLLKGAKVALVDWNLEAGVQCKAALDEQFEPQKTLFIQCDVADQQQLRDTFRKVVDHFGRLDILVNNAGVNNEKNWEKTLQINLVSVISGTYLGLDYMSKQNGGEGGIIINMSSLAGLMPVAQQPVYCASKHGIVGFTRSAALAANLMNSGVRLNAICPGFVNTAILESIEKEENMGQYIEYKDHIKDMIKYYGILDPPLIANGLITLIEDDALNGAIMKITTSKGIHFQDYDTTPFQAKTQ
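NADH formation kinetics: reaction with 30 uM PGE2 and 1 mM NAD+ (final), 20 nM enzyme, Tris-HCl pH 8 with Tween 20, after 15 min compound preincubation at room temperature. Fluorescence change, last versus first of five reads.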
ALDH1A1 block: blocks purified human ALDH1A1 activity; Purified ALDH1A1, NADH fluorescence, propionaldehyde substrate; 220,000 compounds, 7.3% hits; AID 1030; P00352; Potency, µM (series often up to 75.3 µM), inactives show top-dose activity, negative = inhibition, actives largely listed as inhibitors;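 also: potency is read from the fitted curve at half-maximal effect; plate controls were no enzyme wells and a reference inhibitor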
Target sequence (P00352 whole entry, looked up): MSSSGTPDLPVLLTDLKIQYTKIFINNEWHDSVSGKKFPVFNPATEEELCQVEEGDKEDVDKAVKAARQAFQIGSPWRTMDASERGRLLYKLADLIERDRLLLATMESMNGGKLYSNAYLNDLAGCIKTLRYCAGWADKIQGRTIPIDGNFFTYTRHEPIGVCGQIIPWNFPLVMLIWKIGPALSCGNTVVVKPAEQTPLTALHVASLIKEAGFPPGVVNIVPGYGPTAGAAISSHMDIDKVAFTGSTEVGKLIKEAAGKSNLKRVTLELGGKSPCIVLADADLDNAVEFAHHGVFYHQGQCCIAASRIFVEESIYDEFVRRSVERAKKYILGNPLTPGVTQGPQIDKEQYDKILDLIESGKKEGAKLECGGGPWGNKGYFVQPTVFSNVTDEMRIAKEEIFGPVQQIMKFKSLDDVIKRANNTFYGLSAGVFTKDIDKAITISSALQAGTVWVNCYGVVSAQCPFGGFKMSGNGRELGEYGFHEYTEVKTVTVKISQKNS
ALOX12 inhib: 12-hLO (ALOX12) enzyme inhibition; Potency, µM (doses to about 57.1 µM), inactives show top-dose activity change, negative = inhibition, usual class: inhibitors; 150,000 compounds, 0.12% hits; P18054; purified 12-hLO, xylenol orange hydroperoxide absorbance; AID 1452; active = well fitted curve in the direction sought with a large enough effect; inconclusive = small, poorly fitted or top-dose-only effect, or another doubt; inactive = no such curve, though single readings can be large; an effect the other way counts as inactive or inconclusive; also: potency is read from the fitted curve at half-maximal effect; nearly all actives have a fitted effect of over 55% in size
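Xylenol orange chromogenic assay: hydroperoxide from 12hLO oxidises Fe(II), giving red-shifted Fe(III)-XO absorbance. Conditions: 150 nM enzyme, 40 uM arachidonic acid, 25 mM Hepes pH 7.0, 0.01% Triton X-100, 30 min, room temperature.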
PNC assembly inh: inhibitors of perinucleolar compartment assembly | PC3M PTB-GFP, PNC prevalence imaging, 16 h; hits give low values | activity change (PNC), negative = inhibition, % at 10 µM | 140,000 compounds, 3.1% hits | AID 2417;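 active = readout at or below -70, meaning at least 70% loss of cells showing the perinucleolar compartment, a nuclear body marking cancer cells; inconclusive = readout between -30 and a set limit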;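 also: plate controls were DMSO wells for no effect and camptothecin positive control wells for full effect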
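PC3M cells stably expressing PTB-GFP, 750–1000 cells/well, treated 16 h at 37 °C with compound (23 nl of library stock), in duplicate. After paraformaldehyde fixation and Hoechst stain, imaged at 20x; PNC prevalence scored by image analysis.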
* hit, by the source's call; ? = inconclusive; . = no result given; [ ] = another dose, or the depositor's remark. Unless noted, calls follow the shape of the dose curve; as a rule, active = well fitted inhibition curve with a large enough effect (not every such curve was filed as active); inconclusive = small, poorly fitted or top-dose-only effect, or another doubt; inactive = no such curve, though single readings can be large or run the other way. Unless noted, % is scaled to controls: 0 for no effect and ±100 for the full control effect.

SMILES	IMPase Li inh	IMPase inh	HPGD block	ALDH1A1 block	ALOX12 inhib	PNC assembly inh
CCO[C@@H]1OC(C(=O)O)=C[C@H](c2ccc(Br)cc2)[C@H]1CCCO	0%	.	.	?	.	.
CN(c1ccccc1C(=O)Nc1ccc2c(c1)OCO2)S(C)(=O)=O	0%	4	-25%	-1%	-1%	-100*
CCC(Cc1c(I)cc(I)c(N)c1I)C(=O)O (stereo not drawn)	11%	.	-4%	11%	-2%	.
CCC1C(=O)CC(c2ccc([N+](=O)[O-])cc2)NC1c1ccc([N+](=O)[O-])cc1 (stereo not drawn)	34%	.	.	?	.	.
c1ccc(Oc2cccc(CN3CCOCC3)c2)cc1	43%[38.3 µM]	?	25µM*	?	11%	-8
CC1CCN(c2cc(C#N)c(C#N)cc2[N+](=O)[O-])CC1	-9%[38.3 µM]	-4	-7%	6%	-9%	24
S=c1[nH]nc(COc2ccc3c(c2)OCO3)n1-c1ccccc1	17%[38.3 µM]	5	25µM*	14µM*	?	?
COCCN(CCOC)C(=O)c1ccc(Cc2nc3ccccc3[nH]2)cc1	.	.	-12%	-8%	-6%	.
CC(C)Cn1nnnc1S(=O)(=O)CC#N	4%	.	-9%	-4%	.	.
O=C(NC(=S)Nc1ccc(Cc2ccncc2)cc1)c1ccccc1	1%	.	?	18µM*	-9%	90
CC1(C)Cc2ccccc2C(CSc2ccccc2C(=O)O)=N1	17%	.	.	40µM*	.	.
COc1ccc(C(=O)C2CCCN(Cc3ccc(C#CCCO)cc3)C2)c(OC)c1 (stereo not drawn)	34%	.	.	4%	.	.
NNC(=O)c1cc(O)c(O)c(O)c1	12%	.	.	25µM*	.	.
CCOc1ccc(N2C(=O)CC(NC3CCCCNC3=O)C2=O)cc1 (stereo not drawn)	6%	23	-3%	20µM*	-1%	?
CC(Oc1ccc2c(-c3ccccc3)cc(=O)oc2c1)C(=O)O (stereo not drawn)	0%[38.3 µM]	-7	?	28µM*	4%	33
COc1ccc(O[C@H]2C=C[C@@H](c3ccccc3)O[C@H]2CO/N=C(/C)CCC(=O)OC[C@@H]2O[C@H](c3ccccc3)C=C[C@@H]2Oc2ccc(OC)cc2)cc1	.	.	.	7%[13.5 µM]	.	.
COCCn1c(SC(C)C(=O)Nc2ncc(Cl)cc2Cl)nc2ccccc21 (stereo not drawn)	24%[38.3 µM]	3	-3%	-1%	-1%	-103*
CCOc1ccc(NC(=O)c2cc3cc4cc(OC)ccc4nc3s2)cc1	.	3	.	.	.	.
COc1ccccc1NS(=O)(=O)c1cc(NC(=O)Nc2ccc(Cl)cc2Cl)ccc1N1CCCCC1	3%	.	?	?	-3%	-16
CC(C)C[C@@H](CC(=O)N[C@H](CC(=O)N[C@@H]1CCNC[C@H]1C(=O)N[C@H](CC(=O)N[C@@H](CCC(=O)O)CC(=O)O)CC(C)C)C(C)C)NC(=O)[C@@H]1CCCC[C@H]1N	3%	.	-3%	?	1%	.
COC(=O)NC(CC(C)=O)c1ccc(F)cc1 (stereo not drawn)	.	.	.	12%[13.5 µM]	.	.
COc1ccc(NC(=O)CC2C(=O)N(c3ccc(Cl)cc3)C(=S)N2CCc2ccccn2)cc1 (stereo not drawn)	8%	9	-19%	16µM*	-10%	3
CCCN1C(=O)SC(CC(=O)Nc2ccc(Br)cc2)C1=O (stereo not drawn)	33%[38.3 µM]	-6	-3%	?	-5%	-17
COc1ncc2nc(-c3ccc(F)cc3)c(=O)n(CCc3ccccc3)c2n1	14µM*	.	.	19%	.	.
Cc1nn(-c2ccccc2Cl)c(Cl)c1/C=N/Nc1nc2ccccc2s1	9%	.	?	6%	0%	-83*
SMILES	IMPase Li inh	IMPase inh	HPGD block	ALDH1A1 block	ALOX12 inhib	PNC assembly inh
Cc1cc(C)n(C(CC(=O)N2CCc3ccccc3C2)C(=O)O)n1 (stereo not drawn)	6%[38.3 µM]	6	1%	5%	-2%	-127*
NC(=O)C1(NC(=O)[C@@H]2CC3(CC(c4cccc(NC(=O)[C@@H]5CCC(=O)N5)c4)=NO3)CN2C(=O)c2ccccc2)CC1 (stereo partly drawn)	-1%[38.3 µM]	-4	-1%	3%	-2%	33
CC(C)c1ccc(N(C(=O)c2csnn2)C(C(=O)NC(C)(C)C)c2ccncc2)cc1 (stereo not drawn)	7%[38.3 µM]	8	-13%	2.2µM*	3%	-27
O=C(O)c1ccc(N/N=C/c2cccc(F)c2)cc1	-8%	.	?	20µM*	-6%	11
Cc1cc(C)n(/N=C/c2cccs2)c(=O)c1C#N	-1%	.	-4%	3%	2%	-98*
CCOc1cc(N2CCOCC2)c(OCC)cc1NC(=O)CC12CC3CC(CC(C3)C1)C2	47%[38.3 µM]	0	-16%	4.5µM*	-2%	?
CCC(C)NC(=O)c1ccc2c(SCC(=O)O)c3c(nc2c1)CCCC3 (stereo not drawn)	-12%	.	22µM*	?	2%	12
O=S(=O)(c1ccccc1)c1nc(-c2ccc(Cl)cc2Cl)oc1N1CCCCCC1	.	2	.	.	.	.
COc1ccc(-n2c(C)cc(-c3csc(NC(=O)c4ccc(S(=O)(=O)N(C)C)cc4)n3)c2C)cc1	-5%	.	-4%	2.2µM*	-2%	10
O=C(Nc1ccc2c(c1)OCCO2)C1CCN(C(=O)c2ccc([N+](=O)[O-])cc2)CC1	15%	.	.	-6%	.	.
COc1ccc2cc(C(=O)NCC(=O)O)sc(=O)c2c1OC	-3%[38.3 µM]	4	-11%	5%	2%	97
CCOC(=O)C(C)Sc1nnc2n1C(C)(C)Cc1ccccc1-2 (stereo not drawn)	20%	0	-2%	-3%	-7%	-100*
CCCn1c(=N)c(C(=O)NCc2cccnc2)cc2c(=O)n3cc(C)ccc3nc21	.	-2	.	.	.	.
CC12CN3CC(C)(CN(C1)C31C(=O)N(Cc3ccccc3)c3ccccc31)C2=O (stereo not drawn)	-8%[38.3 µM]	-3	4%	7.9µM*	0%	?
COC(=O)c1sccc1NC(=S)N1CCCCC1	28%[38.3 µM]	-1	?	7.9µM*	-7%	-16
O=C1C(=O)c2c(C(=O)c3ccccc3)coc2-c2ccccc21	52%[38.3 µM]	13	22µM*	?	-25%	5
CCOc1ccc2nc(SCC(=O)NCc3ccco3)sc2c1	-10%[38.3 µM]	7	22µM*	-3%	-4%	?
CN(C)CC(C)(C)CNC(=O)c1ccc(-n2c(=O)c(=O)[nH]c3ccccc32)cc1	.	.	-10%	-1%	-4%	.
NS(=O)(=O)c1ccc(NC(=O)CN2C(=O)C3C4C=CC(C4)C3C2=O)cc1 (stereo not drawn)	-1%	.	.	0%	.	.
O=C(CCN1C(=O)C2C3CCC(C3)C2C1=O)Nc1ccc([N+](=O)[O-])cc1 (stereo not drawn)	10%	.	.	3.5µM*	.	.
CO[C@@H]1COC(=O)CC=C[C@@H](C)[C@@H]2C=C[C@H](O)[C@@H](COC(=O)C/C=C\[C@H]1C)O2	.	.	.	-8%[13.5 µM]	.	.
O=C(NC(NC(=S)Nc1c(Cl)cc(Cl)cc1Cl)C(Cl)(Cl)Cl)OCc1ccccc1 (stereo not drawn)	23%	3	-8%	3.5µM*	2%	1

Screening data from PubChem.
